{
  "source": "PubChem BioAssay",
  "note": "Inconclusive results are not listed. Calls of active or inactive are those of the source. Unless noted, the limit is not given here; nearly all actives have IC50 up to about 30 µM.",
  "data": [
    {"test": "JHH-DIPG-1 glioma cell viability, MIPE5.0 library, CellTiter-Glo luminescence, qHTS (AID 1347067; cut-off not given, nearly all actives have AC50 up to about 26 µM;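 also: cells exposed to compound for 48 hours before readout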)", "details": "JHH-DIPG-1 glioma viability, CellTiter-Glo ATP luminescence", "values": [
      {"smiles": "COCc1c(-c2ccc(NC(=O)Nc3cc(C(F)(F)F)ccc3F)c(F)c2)c2c(N)ncnn2c1CN1CCOCC1", "AC50": "6.61 µM (active)"},
      {"smiles": "NC(=O)c1cnc(N[C@@H]2CCCC[C@@H]2N)nc1Nc1cccc(-n2nccn2)c1", "AC50": "23.5 µM (active)"},
      {"smiles": "CN[C@@H](C)C(=O)N[C@H](C(=O)N1CCC[C@H]1C(=O)Nc1snnc1-c1ccccc1)C1CCCCC1", "outcome": "inactive"},
      {"smiles": "COC1(c2sc3c(N4CCOCC4)nc(-c4cnc(N)nc4)nc3c2C)COC1", "AC50": "0.525 µM (active)"},
      {"smiles": "CC1(C(=O)O)CCC2(C)CCC3(C)C(=CC(=O)C4C5(C)CCC(OC6OC(C(=O)O)C(O)C(O)C6OC6OC(C(=O)O)C(O)C(O)C6O)C(C)(C)C5CCC43C)C2C1", "note": "(stereo not given)", "outcome": "inactive"},
      {"smiles": "CCS(=O)(=O)Nc1ccc(Oc2ccc(F)cc2F)c(-c2cn(C)c(=O)c3[nH]ccc23)c1", "AC50": "4.68 µM (active)"},
      {"smiles": "CCNCCc1ccc(CN(CC)c2cc(OC)ccc2[C@@H]2CCc3cc(O)ccc3C2)cc1", "AC50": "5.25 µM (active)"},
      {"smiles": "CC(C)n1c(=O)cc(N[C@@H](C)c2ccccc2)[nH]c1=O", "AC50": "14.8 µM (active)"},
      {"smiles": "c1ccc(CNCc2ccc(CN3CCCNCCNCCCNCC3)cc2)nc1", "outcome": "inactive"},
      {"smiles": "Cc1ccc(S(=O)(=O)Nc2cc(C(F)(F)F)ccc2C(=O)Nc2nc(-c3ccccc3)cs2)cc1", "AC50": "3.32 µM (active)"},
      {"smiles": "Cc1ccc(-n2c(C)cc(-c3nnc4n3CCCCC4)c2C)cc1", "AC50": "18.6 µM (active)"},
      {"smiles": "N#Cc1ccc(-c2c(-c3ncn[nH]3)sc(N3CCOCC3)c2C#N)c(F)c1", "AC50": "10.5 µM (active)"},
      {"smiles": "CN(C)N(C)C(=O)[C@@]1(Cc2ccccc2)CCCN(C(=O)[C@@H](Cc2c[nH]c3ccccc23)NC(=O)C(C)(C)N)C1", "outcome": "inactive"},
      {"smiles": "O=C(Cc1cccc(OC(F)(F)F)c1)Nc1ccc(CCCCc2nnc(NC(=O)Cc3ccccn3)s2)nn1", "AC50": "20.9 µM (active)"}
    ]},
    {"test": "SU-DIPG-XXV glioma cell viability, MIPE5.0 library, qHTS (AID 1347068);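 as to IC50: cells exposed to compound for 48 hours before viability readout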", "details": "not given", "values": [
      {"smiles": "Cc1ccc(NC(=O)[C@H]2CCCN(C(=O)c3c(C)cccc3F)[C@H]2c2ccc(NC3CCCC3)cc2)cc1C(F)(F)F", "outcome": "inactive"},
      {"smiles": "CC1(C)CCC2(CC1)N[C@@H](C(=O)N[C@@H]1CC[C@@H](C(N)=O)OC1)[C@H](c1ccnc(Cl)c1F)[C@]21C(=O)Nc2cc(Cl)ccc21", "outcome": "inactive"},
      {"smiles": "c1cn2cc(-c3ccc4cn[nH]c4c3)nc(Nc3ccc(N4CCOCC4)cc3)c2n1", "outcome": "inactive"},
      {"smiles": "O=C(NC[C@H](O)CN1CCc2ccccc2C1)c1ccnc(NC2CCC2)c1", "outcome": "inactive"},
      {"smiles": "CC(C)C(N)C(=O)OCC(CO)OCn1cnc2c(=O)[nH]c(N)nc21", "note": "(stereo not given)", "outcome": "inactive"},
      {"smiles": "OC(c1ccc(-c2ccc(CN3CCN(Cc4ccncc4)CC3)cc2)c(F)c1)(C(F)(F)F)C(F)(F)F", "outcome": "inactive"},
      {"smiles": "Cc1cc(O)c(-c2ccc([C@@H](C)CN(C)C)cc2)c2c1[nH]c(=O)c1sccc12", "IC50": "0.332 µM (active)"},
      {"smiles": "NC(=O)c1cccc(-c2cc(Nc3ccc(OC(F)(F)F)cc3)ncn2)c1", "IC50": "18.6 µM (active)"},
      {"smiles": "C=Cc1cc(O)cc2nc(-c3ccc(O)c(F)c3)oc12", "outcome": "inactive"},
      {"smiles": "COc1ccc(-n2cnc3cc(C(=O)N4CCCCC4)ccc32)cc1", "outcome": "inactive"},
      {"smiles": "O=C1OC(COc2ccccc2[N+](=O)[O-])CC1Cc1ccccc1", "note": "(stereo not given)", "outcome": "inactive"},
      {"smiles": "CCS(=O)(=O)N1CCN(c2ccc(Nc3ncc(C(N)=O)c(NC4CC4)n3)cc2)CC1", "IC50": "23.5 µM (active)"},
      {"smiles": "CCCCOC(=O)NS(=O)(=O)c1sc(CC(C)C)cc1-c1ccc(Cn2ccnc2)cc1", "outcome": "inactive"},
      {"smiles": "CCN1C(=O)CNc2ncc(-c3ccc(-c4ncn[nH]4)nc3C)nc21", "IC50": "8.33 µM (active)"},
      {"smiles": "Nc1nccc2c1ncn2[C@@H]1C=C(CO)[C@@H](O)[C@H]1O", "outcome": "inactive"},
      {"smiles": "COCc1c(-c2ccc(NC(=O)Nc3cc(C(F)(F)F)ccc3F)c(F)c2)c2c(N)ncnn2c1CN1CCOCC1", "IC50": "7.42 µM (active)"},
      {"smiles": "NC(=O)c1cnc(N[C@@H]2CCCC[C@@H]2N)nc1Nc1cccc(-n2nccn2)c1", "IC50": "18.6 µM (active)"},
      {"smiles": "CN[C@@H](C)C(=O)N[C@H](C(=O)N1CCC[C@H]1C(=O)Nc1snnc1-c1ccccc1)C1CCCCC1", "outcome": "inactive"},
      {"smiles": "COC1(c2sc3c(N4CCOCC4)nc(-c4cnc(N)nc4)nc3c2C)COC1", "IC50": "1.18 µM (active)"},
      {"smiles": "CC1(C(=O)O)CCC2(C)CCC3(C)C(=CC(=O)C4C5(C)CCC(OC6OC(C(=O)O)C(O)C(O)C6OC6OC(C(=O)O)C(O)C(O)C6O)C(C)(C)C5CCC43C)C2C1", "note": "(stereo not given)", "outcome": "inactive"},
      {"smiles": "CCNCCc1ccc(CN(CC)c2cc(OC)ccc2[C@@H]2CCc3cc(O)ccc3C2)cc1", "IC50": "3.32 µM (active)"}
    ]}
  ]
}
